Results as given in the supplement of paper PMC10849652.
About 8,800 targets were measured; listed, in parts, are those with a hit and a random draw of the rest. About 0.5% of all pairs of compound and target were hits.

Columns and labels:
Test in all cases: log2 fold change, soluble protein after heating vs DMSO (PISA); higher = thermal stabilisation; K562 lysate, 10 uM; active = over 0.2 and 3.5 SD of the protein, either way, in both replicates (recomputed)
[1] = compound: CS(=O)(=O)CCNCc1ccc(-c2ccc3ncnc(Nc4ccc(OCc5cccc(F)c5)c(Cl)c4)c3c2)o1 [lapatinib]
In short: (§1)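 Soluble protein was defined as the supernatant remaining after 21,000xg for 90 min, following pooling of heated aliquots and adjustment to 0.5% NP-40 at 4°C. Before that, crude K562 extract at 1 mg/mL protein in PBS pH 7.4 with 1 mM MgCl2 was treated with 10 μM compound for 30 min and heated for 3 min across 48°C-58°C. Quantification used TMTpro 16plex LC-MS/MS with channel sums equalised, and values are log-two fold changes in thermal stability relative to solvent controls from duplicates.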

[2] = compound: CS(=O)(=O)N1CCN(Cc2cc3nc(-c4cccc5[nH]ncc45)nc(N4CCOCC4)c3s2)CC1 [pictilisib]
In short: as §1

[3] = compound: C[C@@H](Oc1cc(-c2cnn(C3CCNCC3)c2)cnc1N)c1c(Cl)ccc(F)c1Cl [crizotinib]
In short: as §1

[4] = compound: C[C@H](C1=CC=C(C=C1)C(=O)NC2=C3C=CNC3=NC=C2)N
In short: as §1

[5] = compound: C[C@H](Nc1ncnc2nc[nH]c12)c1cc2cccc(Cl)c2c(=O)n1-c1ccccc1 [duvelisib]
In short: as §1

[6] = compound: Cc1cc(Nc2cc(CN3CCOCC3)c3nc(C)c(Cc4ccc(Cl)cc4F)n3n2)n[nH]1 [gandotinib]
In short: as §1

[7] = compound: Cc1cc(Nc2cc(N3CCN(C)CC3)nc(Sc3ccc(NC(=O)C4CC4)cc3)n2)n[nH]1 [tozasertib]
In short: as §1

[8] = compound: Cc1ccc(-n2nc(C(C)(C)C)cc2NC(=O)Nc2ccc(OCCN3CCOCC3)c3ccccc23)cc1 [doramapimod]
In short: as §1

[9] = compound: Cc1ccc(NC(=O)c2ccc(CN3CC[C@H](N(C)C)C3)c(C(F)(F)F)c2)cc1Nc1nccc(-c2cncnc2)n1 [bafetinib]
In short: as §1

[10] = compound: Cc1cccc(CC(=O)N2CCc3c2ccc(-c2cn(C)c4ncnc(N)c24)c3F)n1
In short: as §1

[11] = compound: Cc1cn(-c2cc(NC(=O)c3ccc(C)c(Nc4nccc(-c5cccnc5)n4)c3)cc(C(F)(F)F)c2)cn1 [nilotinib]
In short: as §1

[12] = compound: Cc1nc(Nc2n[nH]c3c2CN(C(=O)N[C@H](CN(C)C)c2ccccc2)C3(C)C)c2sccc2n1
In short: as §1

[13] = compound: Cc1nc(Nc2ncc(C(=O)Nc3c(C)cccc3Cl)s2)cc(N2CCN(CCO)CC2)n1 [dasatinib]
In short: as §1

[14] = compound: Cc1ncc(-c2ccnc(Nc3ccc(S(C)(=O)=O)cc3)n2)n1C(C)C
In short: as §1

[15] = compound: Cn1cc(-c2ccc3c(c2)CCN3C(=O)Cc2cccc(C(F)(F)F)c2)c2c(N)ncnc21
In short: as §1

[16] = compound: Cn1cc(CNCC2CCN(c3ncc(C(=O)NO)cn3)CC2)c2ccccc21 [quisinostat]
In short: as §1

[17] = compound: Cn1cncc1[C@@](N)(c1ccc(Cl)cc1)c1ccc2c(c1)c(-c1cccc(Cl)c1)cc(=O)n2C [tipifarnib]
In short: as §1

[18] = compound: NC(=O)Nc1cc(-c2cccc(F)c2)sc1C(=O)N[C@H]1CCCNC1
In short: as §1

[19] = compound: NC(=O)c1cnc(N[C@@H]2CCCC[C@@H]2N)nc1Nc1cccc(-n2nccn2)c1
In short: as §1

[20] = compound: NC1(c2ccc(-c3nc4ccn5c(=O)[nH]nc5c4cc3-c3ccccc3)cc2)CCC1
In short: as §1

Measured: log2 fold change

PPP1R11 (UniProt O60927)
Chain of UniProt O60927 (O60927 whole entry, looked up): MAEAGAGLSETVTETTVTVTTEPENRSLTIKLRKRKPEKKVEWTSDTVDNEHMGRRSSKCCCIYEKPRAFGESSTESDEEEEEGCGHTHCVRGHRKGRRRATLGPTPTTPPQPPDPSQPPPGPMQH
inactive: [1] 0.01 | [2] -0.016 | [3] -0.069 | [4] 0.153 | [5] -0.054 | [6] -0.048 | [7] 0.022 | [8] -0.022 | [9] 0.099 | [10] -0.071 | [11] -0.03 | [12] 0.035 | [13] -0.051 | [14] 0.074 | [15] -0.055 | [16] -0.131 | [17] -0.001 | [18] 0.01 | [19] -0.067 | [20] 0.078

PRKCA (UniProt P17252)
inactive: [1] -0.041 | [2] -0.021 | [3] -0.019 | [4] 0.054 | [5] -0.057 | [6] -0.207 | [7] 0.021 | [8] -0.023 | [9] -0.069 | [10] -0.079 | [11] -0.008 | [12] 0.227 | [13] -0.028 | [14] 0.095 | [15] -0.056 | [16] -0.035 | [17] 0 | [18] -0.067 | [20] -0.006
active: [19] 0.408

PRKRA (UniProt O75569)
Chain of UniProt O75569 (O75569 whole entry, looked up): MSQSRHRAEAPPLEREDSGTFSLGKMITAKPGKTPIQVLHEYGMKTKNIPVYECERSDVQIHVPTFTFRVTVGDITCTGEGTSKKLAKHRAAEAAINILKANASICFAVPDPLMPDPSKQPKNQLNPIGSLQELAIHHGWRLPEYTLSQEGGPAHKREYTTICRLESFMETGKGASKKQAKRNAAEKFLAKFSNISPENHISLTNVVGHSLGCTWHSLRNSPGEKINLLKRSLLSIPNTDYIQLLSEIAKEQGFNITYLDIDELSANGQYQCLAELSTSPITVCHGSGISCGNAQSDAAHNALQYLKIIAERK
inactive: [1] 0.01 | [2] -0.003 | [3] -0.021 | [4] -0.017 | [5] 0 | [6] -0.094 | [7] -0.005 | [8] -0.01 | [9] -0.003 | [10] 0.032 | [11] 0 | [12] -0.001 | [13] -0.01 | [14] 0.034 | [15] 0.029 | [16] -0.058 | [17] 0.016 | [18] 0.036 | [19] 0.012 | [20] -0.043

PGRMC1 (UniProt O00264)
Chain of UniProt O00264 (O00264 whole entry, looked up): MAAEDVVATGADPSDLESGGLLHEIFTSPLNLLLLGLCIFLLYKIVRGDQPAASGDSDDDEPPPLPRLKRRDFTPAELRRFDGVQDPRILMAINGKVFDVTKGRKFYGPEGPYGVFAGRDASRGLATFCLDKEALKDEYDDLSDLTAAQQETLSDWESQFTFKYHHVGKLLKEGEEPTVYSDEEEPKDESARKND
inactive: [1] 0.001 | [2] -0.023 | [3] 0.057 | [4] -0.011 | [5] -0.024 | [6] 0.047 | [7] 0.035 | [8] -0.052 | [9] 0.004 | [10] 0.018 | [11] 0.028 | [12] 0.015 | [13] 0.026 | [14] -0.078 | [15] 0.012 | [16] 0.106 | [17] 0.003 | [18] -0.059 | [19] 0.017 | [20] 0.056

PES1 (UniProt O00541)
Chain of UniProt O00541 (O00541 whole entry, looked up): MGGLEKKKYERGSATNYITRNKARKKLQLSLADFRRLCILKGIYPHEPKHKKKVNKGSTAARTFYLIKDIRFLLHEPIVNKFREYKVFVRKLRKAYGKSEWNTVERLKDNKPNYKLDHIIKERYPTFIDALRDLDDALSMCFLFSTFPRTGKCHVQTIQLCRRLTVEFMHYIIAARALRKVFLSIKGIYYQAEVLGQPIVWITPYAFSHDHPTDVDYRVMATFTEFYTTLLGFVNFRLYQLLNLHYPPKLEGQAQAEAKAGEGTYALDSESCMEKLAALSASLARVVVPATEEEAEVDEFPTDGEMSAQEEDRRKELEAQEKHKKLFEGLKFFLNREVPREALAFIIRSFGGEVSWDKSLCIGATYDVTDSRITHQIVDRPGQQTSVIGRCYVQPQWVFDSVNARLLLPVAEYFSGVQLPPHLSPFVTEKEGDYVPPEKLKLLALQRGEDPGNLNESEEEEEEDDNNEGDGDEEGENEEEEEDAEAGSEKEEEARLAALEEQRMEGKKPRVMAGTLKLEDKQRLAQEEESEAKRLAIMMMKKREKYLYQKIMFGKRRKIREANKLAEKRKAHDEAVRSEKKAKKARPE
inactive: [1] 0.006 | [2] 0.005 | [3] -0.001 | [4] -0.027 | [5] 0.01 | [6] -0.025 | [7] 0.004 | [8] -0.021 | [9] -0.014 | [10] 0.064 | [11] -0.004 | [12] 0.006 | [13] 0.016 | [14] -0.034 | [15] 0.001 | [16] -0.067 | [17] 0.001 | [18] 0.026 | [19] 0.015 | [20] -0.047

PHLDB1 (UniProt Q86UU1)
Chain of UniProt Q86UU1 (Q86UU1 whole entry, looked up): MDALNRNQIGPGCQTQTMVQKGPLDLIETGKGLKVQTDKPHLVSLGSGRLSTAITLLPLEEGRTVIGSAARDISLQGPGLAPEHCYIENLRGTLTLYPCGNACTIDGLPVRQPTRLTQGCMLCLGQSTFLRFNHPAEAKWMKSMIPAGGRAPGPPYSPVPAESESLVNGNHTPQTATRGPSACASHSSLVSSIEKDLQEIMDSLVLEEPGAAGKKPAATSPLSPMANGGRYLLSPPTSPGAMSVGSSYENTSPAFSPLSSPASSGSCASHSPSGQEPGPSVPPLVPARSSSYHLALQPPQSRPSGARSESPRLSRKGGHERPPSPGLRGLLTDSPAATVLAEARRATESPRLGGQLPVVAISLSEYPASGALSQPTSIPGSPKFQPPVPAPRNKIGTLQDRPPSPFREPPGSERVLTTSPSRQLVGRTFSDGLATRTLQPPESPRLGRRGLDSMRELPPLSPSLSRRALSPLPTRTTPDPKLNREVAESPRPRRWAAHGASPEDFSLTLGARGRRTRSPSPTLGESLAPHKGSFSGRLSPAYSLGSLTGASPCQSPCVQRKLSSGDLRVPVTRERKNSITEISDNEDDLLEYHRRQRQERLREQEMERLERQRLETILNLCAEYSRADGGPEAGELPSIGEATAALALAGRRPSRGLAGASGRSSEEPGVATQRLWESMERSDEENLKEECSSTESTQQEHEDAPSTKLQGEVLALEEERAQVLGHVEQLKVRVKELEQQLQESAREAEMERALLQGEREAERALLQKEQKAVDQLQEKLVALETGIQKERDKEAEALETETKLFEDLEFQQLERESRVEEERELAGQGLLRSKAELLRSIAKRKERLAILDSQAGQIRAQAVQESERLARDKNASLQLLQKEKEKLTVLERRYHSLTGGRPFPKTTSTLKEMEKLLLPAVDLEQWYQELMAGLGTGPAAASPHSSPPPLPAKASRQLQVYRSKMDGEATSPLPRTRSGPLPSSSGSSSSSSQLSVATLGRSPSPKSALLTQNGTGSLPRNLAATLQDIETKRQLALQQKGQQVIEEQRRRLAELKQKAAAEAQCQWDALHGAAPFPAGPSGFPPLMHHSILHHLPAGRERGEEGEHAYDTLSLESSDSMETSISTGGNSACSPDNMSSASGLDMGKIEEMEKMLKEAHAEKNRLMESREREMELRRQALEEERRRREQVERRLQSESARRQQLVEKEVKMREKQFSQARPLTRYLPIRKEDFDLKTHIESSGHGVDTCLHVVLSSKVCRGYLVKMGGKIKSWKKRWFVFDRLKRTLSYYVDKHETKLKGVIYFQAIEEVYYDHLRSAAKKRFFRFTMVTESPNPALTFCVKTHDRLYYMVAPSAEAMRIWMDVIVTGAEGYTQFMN
inactive: [1] -0.052 | [2] 0.034 | [3] -0.154 | [4] -0.06 | [5] -0.028 | [6] 0.073 | [7] -0.047 | [8] 0.076 | [9] -0.112 | [10] 0.031 | [11] -0.035 | [12] -0.012 | [13] 0.002 | [14] -0.006 | [15] -0.046 | [16] -0.243 | [17] -0.003 | [18] 0.028 | [19] -0.036 | [20] 0.004

PRKAR2B (UniProt P31323)
Chain of UniProt P31323 (P31323 whole entry, looked up): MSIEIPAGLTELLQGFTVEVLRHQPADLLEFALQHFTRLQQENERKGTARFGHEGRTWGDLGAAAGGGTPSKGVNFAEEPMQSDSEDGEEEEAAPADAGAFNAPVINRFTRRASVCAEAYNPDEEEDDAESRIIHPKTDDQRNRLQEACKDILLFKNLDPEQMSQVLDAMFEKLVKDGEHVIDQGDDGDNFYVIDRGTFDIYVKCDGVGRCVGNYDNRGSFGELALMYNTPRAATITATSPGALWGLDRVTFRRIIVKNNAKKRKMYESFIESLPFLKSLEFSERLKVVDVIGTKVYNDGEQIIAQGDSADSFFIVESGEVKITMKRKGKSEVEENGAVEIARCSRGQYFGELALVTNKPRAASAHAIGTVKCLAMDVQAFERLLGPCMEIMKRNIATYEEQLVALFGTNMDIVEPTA
inactive: [1] 0.013 | [2] -0.059 | [3] -0.007 | [4] -0.011 | [5] 0 | [7] 0.038 | [8] 0.017 | [9] -0.02 | [10] 0.001 | [11] 0.023 | [12] -0.078 | [13] -0.104 | [14] 0.013 | [15] 0.031 | [16] 0.073 | [17] 0.019 | [18] -0.1 | [19] -0.028 | [20] 0.013
active: [6] -0.31

PPIL2 (UniProt Q13356)
Chain of UniProt Q13356 (Q13356 whole entry, looked up): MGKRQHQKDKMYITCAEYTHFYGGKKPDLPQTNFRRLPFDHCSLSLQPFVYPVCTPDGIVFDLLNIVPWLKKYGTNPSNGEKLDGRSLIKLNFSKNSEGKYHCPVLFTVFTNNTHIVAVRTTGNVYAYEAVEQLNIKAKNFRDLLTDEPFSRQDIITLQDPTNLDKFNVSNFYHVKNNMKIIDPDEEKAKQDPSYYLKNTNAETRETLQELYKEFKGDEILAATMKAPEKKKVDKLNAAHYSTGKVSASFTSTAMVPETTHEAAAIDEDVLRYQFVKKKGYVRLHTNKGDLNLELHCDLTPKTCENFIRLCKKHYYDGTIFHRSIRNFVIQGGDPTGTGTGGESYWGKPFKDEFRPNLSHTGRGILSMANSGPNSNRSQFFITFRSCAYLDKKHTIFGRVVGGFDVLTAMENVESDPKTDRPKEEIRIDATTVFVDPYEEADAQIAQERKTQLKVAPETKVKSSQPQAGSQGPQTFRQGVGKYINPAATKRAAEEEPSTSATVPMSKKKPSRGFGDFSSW
inactive: [1] -0.034 | [2] -0.014 | [3] -0.037 | [4] -0.011 | [5] -0.047 | [6] -0.019 | [7] 0.047 | [8] 0.043 | [9] -0.022 | [10] 0.054 | [11] -0.032 | [12] 0.014 | [13] 0.064 | [14] 0.008 | [15] -0.004 | [16] -0.063 | [17] -0.038 | [18] 0.018 | [19] -0.063 | [20] 0.011

PIK3C3 (UniProt Q8NEB9)
inactive: [1] -0.066 | [2] 0.041 | [3] -0.009 | [4] -0.137 | [5] 0.107 | [7] -0.042 | [8] -0.005 | [9] -0.013 | [10] 0.133 | [11] -0.001 | [12] -0.011 | [13] -0.05 | [14] 0.062 | [15] -0.025 | [16] -0.022 | [17] -0.054 | [18] 0.027 | [19] 0.04 | [20] -0.008
active: [6] 0.272

PIK3R2 (UniProt O00459)
inactive: [1] -0.009 | [3] -0.018 | [4] 0.009 | [6] 0.043 | [7] 0.009 | [8] 0.014 | [9] -0.004 | [10] -0.016 | [11] 0.007 | [12] -0.006 | [13] -0.023 | [14] 0.003 | [15] -0.008 | [16] -0.04 | [17] -0.001 | [18] 0.031 | [19] 0.017 | [20] 0.263
active: [2] 0.318 | [5] 0.322

PCBP2 isoform 8 (UniProt Q15366)
Chain of UniProt Q15366 (Q15366 whole entry, looked up): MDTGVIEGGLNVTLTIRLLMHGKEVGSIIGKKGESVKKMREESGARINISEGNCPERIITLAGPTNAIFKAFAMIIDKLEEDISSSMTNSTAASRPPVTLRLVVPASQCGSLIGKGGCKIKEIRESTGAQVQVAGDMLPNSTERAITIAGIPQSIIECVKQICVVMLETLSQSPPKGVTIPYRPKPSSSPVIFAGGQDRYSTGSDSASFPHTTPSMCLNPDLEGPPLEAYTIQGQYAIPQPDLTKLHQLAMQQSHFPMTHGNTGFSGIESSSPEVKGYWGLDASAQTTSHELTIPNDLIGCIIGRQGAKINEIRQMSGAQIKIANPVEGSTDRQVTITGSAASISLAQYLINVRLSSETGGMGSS
inactive: [1] 0.022 | [2] -0.013 | [3] 0.001 | [4] 0.013 | [5] 0.04 | [6] 0.029 | [7] -0.026 | [8] -0.092 | [9] 0.082 | [10] 0.036 | [11] 0.059 | [12] 0.069 | [13] -0.057 | [14] 0.04 | [15] 0.003 | [16] 0.133 | [17] 0.015 | [18] 0.055 | [19] -0.091 | [20] -0.049

PFDN2 (UniProt Q9UHV9)
inactive: [1] -0.001 | [2] -0.017 | [3] 0.054 | [5] 0 | [6] -0.1 | [7] 0.053 | [8] 0.005 | [9] -0.064 | [10] -0.13 | [11] -0.011 | [12] 0.013 | [13] 0.008 | [14] -0.045 | [15] -0.019 | [16] 0.037 | [17] 0 | [18] -0.018 | [19] -0.028 | [20] 0.053
active: [4] 0.365

PFKFB3 isoform 4 (UniProt Q16875)
inactive: [1] -0.228 | [2] -0.057 | [3] -0.021 | [4] 0.004 | [5] -0.009 | [6] -0.006 | [7] -0.003 | [8] 0.007 | [9] -0.03 | [10] 0.007 | [11] 0.018 | [12] -0.023 | [13] -0.088 | [14] -0.021 | [15] 0.075 | [16] -0.012 | [17] 0.01 | [18] -0.025 | [19] -0.192 | [20] -0.001

PUS1 (UniProt Q9Y606)
Chain of UniProt Q9Y606 (Q9Y606 whole entry, looked up): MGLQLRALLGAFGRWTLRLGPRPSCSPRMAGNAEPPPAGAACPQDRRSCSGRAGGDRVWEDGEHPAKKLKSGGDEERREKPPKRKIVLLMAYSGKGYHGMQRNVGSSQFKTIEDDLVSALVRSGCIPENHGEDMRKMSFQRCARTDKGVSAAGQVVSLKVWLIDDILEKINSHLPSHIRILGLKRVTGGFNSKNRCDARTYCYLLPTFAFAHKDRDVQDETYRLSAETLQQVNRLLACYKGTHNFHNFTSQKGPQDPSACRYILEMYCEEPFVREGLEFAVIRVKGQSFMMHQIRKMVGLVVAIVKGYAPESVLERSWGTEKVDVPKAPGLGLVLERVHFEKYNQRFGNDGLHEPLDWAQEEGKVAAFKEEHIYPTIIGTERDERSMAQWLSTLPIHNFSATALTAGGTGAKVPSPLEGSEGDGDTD
inactive: [1] -0.042 | [2] -0.058 | [3] -0.062 | [4] -0.006 | [5] 0.008 | [6] -0.033 | [7] 0.012 | [8] 0.006 | [9] -0.047 | [10] 0.027 | [11] 0.005 | [12] -0.042 | [13] -0.01 | [14] 0.01 | [15] 0.018 | [16] -0.058 | [17] 0.018 | [18] 0.043 | [19] 0.036 | [20] -0.023

PLK1 (UniProt P53350)
Chain of UniProt P53350 (P53350 whole entry, looked up): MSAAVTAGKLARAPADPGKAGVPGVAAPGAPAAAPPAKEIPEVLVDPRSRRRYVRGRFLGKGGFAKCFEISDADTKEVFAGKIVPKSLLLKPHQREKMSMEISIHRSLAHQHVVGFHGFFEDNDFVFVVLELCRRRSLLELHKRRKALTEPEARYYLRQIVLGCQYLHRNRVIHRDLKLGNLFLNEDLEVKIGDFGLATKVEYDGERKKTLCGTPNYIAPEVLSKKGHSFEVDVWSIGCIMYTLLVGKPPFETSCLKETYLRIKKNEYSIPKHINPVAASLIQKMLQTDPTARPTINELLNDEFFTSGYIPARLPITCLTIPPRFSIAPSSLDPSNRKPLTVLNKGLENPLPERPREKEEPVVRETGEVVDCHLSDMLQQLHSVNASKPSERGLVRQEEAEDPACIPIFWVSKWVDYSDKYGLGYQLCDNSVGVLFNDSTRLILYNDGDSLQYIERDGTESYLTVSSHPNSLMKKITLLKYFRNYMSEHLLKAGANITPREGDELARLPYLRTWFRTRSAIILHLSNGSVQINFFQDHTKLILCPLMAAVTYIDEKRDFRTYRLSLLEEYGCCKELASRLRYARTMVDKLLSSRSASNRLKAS
inactive: [1] -0.024 | [2] 0.013 | [3] -0.179 | [4] 0.168 | [5] 0.043 | [6] -0.088 | [7] 0.003 | [8] 0.03 | [9] -0.019 | [10] -0.055 | [11] 0.014 | [12] -0.073 | [13] -0.004 | [14] 0.008 | [15] -0.015 | [16] -0.021 | [17] 0.032 | [18] -0.193 | [19] -0.043 | [20] 0.01

PRPF6 (UniProt O94906)
inactive: [1] -0.008 | [2] 0.009 | [3] -0.06 | [4] -0.023 | [5] -0.023 | [6] -0.08 | [7] 0.023 | [8] 0.064 | [9] -0.056 | [10] 0.031 | [11] -0.001 | [12] 0.021 | [13] -0.036 | [14] -0.005 | [15] 0.026 | [16] -0.067 | [17] 0.008 | [18] 0.044 | [19] 0.022 | [20] -0.019
